Hit rate of the full screen: of about 310,000 compounds, about 2,200 (0.71%) showed an effect of 50% or more. The effect is printed as a negative number. What follows is part of a selection rich in strong results, with near analogues and random picks from the rest.

The target in the test is human ether-à-go-go-related gene (hERG) potassium channel (human, UniProt Q12809). The test is described as follows: primary screen, population patch clamp on CHO cells stably expressing hERG; higher = less effect of the substance.
human ether-à-go-go-related gene (hERG) potassium channel, sequence (Q12809 whole entry, looked up): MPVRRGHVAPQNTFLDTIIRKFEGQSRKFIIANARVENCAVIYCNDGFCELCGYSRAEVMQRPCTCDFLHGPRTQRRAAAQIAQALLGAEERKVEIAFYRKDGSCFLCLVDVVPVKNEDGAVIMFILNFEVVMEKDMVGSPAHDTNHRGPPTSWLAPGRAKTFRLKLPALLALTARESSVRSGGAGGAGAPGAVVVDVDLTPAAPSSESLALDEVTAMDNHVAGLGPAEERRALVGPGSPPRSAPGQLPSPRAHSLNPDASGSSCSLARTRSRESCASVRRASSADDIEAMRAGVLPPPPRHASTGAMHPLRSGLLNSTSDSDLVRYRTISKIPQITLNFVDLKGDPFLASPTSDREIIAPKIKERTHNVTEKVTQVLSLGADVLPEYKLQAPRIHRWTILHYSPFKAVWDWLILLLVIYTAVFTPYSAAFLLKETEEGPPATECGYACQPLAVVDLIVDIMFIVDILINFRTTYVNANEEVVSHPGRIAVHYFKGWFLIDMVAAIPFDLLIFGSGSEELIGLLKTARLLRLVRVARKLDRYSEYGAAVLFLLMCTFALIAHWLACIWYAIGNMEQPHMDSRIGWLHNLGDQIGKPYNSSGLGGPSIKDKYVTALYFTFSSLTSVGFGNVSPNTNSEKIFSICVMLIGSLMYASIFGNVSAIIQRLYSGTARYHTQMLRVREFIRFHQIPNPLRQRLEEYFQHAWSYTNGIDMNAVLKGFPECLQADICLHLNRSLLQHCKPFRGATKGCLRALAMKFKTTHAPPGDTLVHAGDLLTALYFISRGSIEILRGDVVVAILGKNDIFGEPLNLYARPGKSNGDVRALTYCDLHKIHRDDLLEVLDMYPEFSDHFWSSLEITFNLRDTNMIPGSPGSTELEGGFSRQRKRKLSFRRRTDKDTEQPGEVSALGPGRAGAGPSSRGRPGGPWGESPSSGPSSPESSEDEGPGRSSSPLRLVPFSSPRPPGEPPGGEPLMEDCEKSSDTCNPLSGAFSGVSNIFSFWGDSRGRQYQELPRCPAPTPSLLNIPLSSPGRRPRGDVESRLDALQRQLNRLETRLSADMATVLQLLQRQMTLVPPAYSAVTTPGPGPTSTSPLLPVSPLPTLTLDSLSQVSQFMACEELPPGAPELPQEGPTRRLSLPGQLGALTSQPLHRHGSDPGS
With `CCCN(CCC)C(=O)c1oc2ccccc2c1NC(=O)Cc1cccc(OC)c1`, the “hERG current change (%, negative = inhibition) at 1uM” value turned out to be 19.2%.

`O=C(NCc1ccccc1)/C(=C\c1ccccc1)NC(=O)c1ccco1`: the “hERG current change (%, negative = inhibition) at 1uM” value was 11.9%.

Consider `O=C(CCc1nc2ccccc2c(=O)[nH]1)N1CCN(C/C=C/c2ccccc2)CC1`, for which the “hERG current change (%, negative = inhibition) at 1uM” value is reported as -12.3%.

For `CCn1cc(Cl)c(C(=O)Nc2nc3ccccc3n2CCN2CCCCC2)n1`, the “hERG current change (%, negative = inhibition) at 1uM” value is listed as -51.8%.

As to `CCOC(=O)C1(C)NC(c2ccccc2F)C2C(=O)N(c3cccc(C(C)=O)c3)C(=O)C21` (stereo not shown), the “hERG current change (%, negative = inhibition) at 1uM” value is 15.4%.

As for `COc1ccc(/C=C(/NC(=O)c2ccccc2)C(=O)NCc2ccncc2)cc1`, the “hERG current change (%, negative = inhibition) at 1uM” value is on record as -12.6%.

On to `O=C(Nc1ccccc1)c1ccc[n+](Cc2ccc([N+](=O)[O-])cc2)c1.[Br-]`, for which the “hERG current change (%, negative = inhibition) at 1uM” value is listed as 5.28%.

Take `COc1ccccc1C(C)Nc1nc(-c2cccnc2)nc2ccccc12` (stereo not shown): the “hERG current change (%, negative = inhibition) at 1uM” value is given as 12.2%.

Turning to `CC(NS(=O)(=O)c1cccc(S(=O)(=O)c2ccccc2)c1)C(=O)O` (stereo not shown), the “hERG current change (%, negative = inhibition) at 1uM” value is reported as 7.71%.

As for `Cc1cccc2c1-c1sc(C(=O)NCCCN3CCC(C)CC3)cc1CO2`, the “hERG current change (%, negative = inhibition) at 1uM” value was -5.27%.

In the case of `COc1ccc(-c2[nH]ncc2CN2CCN(c3ccccn3)CC2)c(OC)c1`, the “hERG current change (%, negative = inhibition) at 1uM” value is reported as 2.51%.

Regarding `C[C@@H]1CC[C@@]2(O[C@@H](CCO)C[C@@H](O)[C@@H]2O)O1`, the “hERG current change (%, negative = inhibition) at 1uM” value is 20.7%.

For `CCN(CC)CCCN(C(=O)c1ccco1)c1nc(-c2ccc(C)cc2)cs1.Cl`, the “hERG current change (%, negative = inhibition) at 1uM” value is -90.2%.

In the case of `CN(Cc1cccc2cnccc12)C(=O)CCc1nnc(CCc2ccccc2)o1`, the “hERG current change (%, negative = inhibition) at 1uM” value is given as -5.46%.

With `COCCNC(=O)COC(=O)c1cccnc1SC`, the “hERG current change (%, negative = inhibition) at 1uM” value is listed as 12.8%.

`Cc1nn(Cc2ccccc2)c(C)c1NC(=O)CSc1nc2c(c(C(F)(F)F)n1)CCc1ccccc1-2`: the “hERG current change (%, negative = inhibition) at 1uM” value is on record as 2.11%.

Consider `CCOCCCNC(=S)Nc1ccc2nc(N3CCOCC3)cc(C)c2c1`, for which the “hERG current change (%, negative = inhibition) at 1uM” value is given as 9.64%.

With `Cc1ccc(Cn2c(=N)c(C(=O)NCC3CCCO3)cc3c(=O)n4cccc(C)c4nc32)cc1` (stereo not shown), the “hERG current change (%, negative = inhibition) at 1uM” value was -85.9%.

On to `COc1ccccc1NC(=O)c1nc[nH]c1C(=O)Nc1ccccc1OC`, for which the “hERG current change (%, negative = inhibition) at 1uM” value is given as 22.2%.

Consider `Brc1ccc(Oc2nnnn2-c2ccccc2)cc1`, for which the “hERG current change (%, negative = inhibition) at 1uM” value turned out to be 11%.

As for `CCCCn1c2c(c(=N)c3c1CCC3)CCC2.I`, the “hERG current change (%, negative = inhibition) at 1uM” value was 5.32%.

`COCCOc1cnn(-c2cc(Oc3ccc(C)cc3)ncn2)c(=O)c1Cl`: the “hERG current change (%, negative = inhibition) at 1uM” value was 7.88%.

On to `COC(=O)C1=C(c2cc3ccccc3s2)C[C@@H]2CC[C@H]1N2C(=O)NCCCOC(C)C`, for which the “hERG current change (%, negative = inhibition) at 1uM” value is given as 2.84%.

As to `COc1ccc2nc(NC(=O)c3ccoc3C)sc2c1`, the “hERG current change (%, negative = inhibition) at 1uM” value is listed as 17.6%.

In the case of `Cc1cc(C)c2c(CN3CCN(Cc4ccc5c(c4)OCO5)CC3)cc(=O)oc2c1`, the “hERG current change (%, negative = inhibition) at 1uM” value was -50.3%.

As for `COc1ccccc1Nc1nc(N)nc(CN2CCN(c3ccccc3F)CC2)n1`, the “hERG current change (%, negative = inhibition) at 1uM” value was determined as -9.68%.

For `COCc1ccc(C(=O)N(C)CC2CCCN(CCc3ccc(OC)cc3)C2)o1` (stereo not shown), the “hERG current change (%, negative = inhibition) at 1uM” value worked out at -38.5%.

As for `COc1ccc(NC(=O)CN2CCN(Cc3ccc4c(c3)OCO4)CC2)cc1OC.O=C(O)C(=O)O`, the “hERG current change (%, negative = inhibition) at 1uM” value is reported as 4.15%.

For the compound `CCC(C)(C)C1CCc2[nH]nc(C(=O)O)c2C1` (stereo not shown), the “hERG current change (%, negative = inhibition) at 1uM” value is reported as 11.9%.

`CCC(C)NC(=S)Nc1ccccc1OC` (stereo not shown): the “hERG current change (%, negative = inhibition) at 1uM” value is listed as 1.64%.

Consider `CC1CCCN(CC(O)COc2ccc(Cl)cc2)C1.Cl` (stereo not shown), for which the “hERG current change (%, negative = inhibition) at 1uM” value is -32.2%.

As for `COc1ccccc1NS(=O)(=O)c1cccc(C(=O)NCC(c2ccco2)N2CCCCC2)c1` (stereo not shown), the “hERG current change (%, negative = inhibition) at 1uM” value is -0.284%.

As for `Cc1ccc2c(c1)NC(=O)C(CC(=O)NCCCN1CCCC1)O2` (stereo not shown), the “hERG current change (%, negative = inhibition) at 1uM” value stood at 12.4%.

As to `COc1ccc(C(CNC(=O)CN2C(=O)NC3(CCCC3)C2=O)N(C)C)cc1` (stereo not shown), the “hERG current change (%, negative = inhibition) at 1uM” value is on record as 13.2%.

`Cc1ccc(S(=O)(=O)N(CC(=O)NCc2ccncc2)Cc2ccccc2F)cc1`: the “hERG current change (%, negative = inhibition) at 1uM” value is -53.2%.

Take `COc1ccc(C(=O)N2N=C(c3cccc(NS(C)(=O)=O)c3)CC2c2cccs2)cc1` (stereo not shown): the “hERG current change (%, negative = inhibition) at 1uM” value is reported as -22.1%.

As to `C[C@]1(C(=O)NCCc2c[nH]c3ccccc23)C=C[C@@H](Cc2ccccc2)N1C(=O)c1ccccc1`, the “hERG current change (%, negative = inhibition) at 1uM” value is recorded as 7.98%.

As to `N#Cc1ccc(OCC(O)CN2CCN(CC(O)COc3ccc(C#N)cc3)CC2)cc1` (stereo not shown), the “hERG current change (%, negative = inhibition) at 1uM” value was -91.3%.

As to `Cc1cccc(C(=O)NC(=S)Nc2ccccc2C(=O)O)c1`, the “hERG current change (%, negative = inhibition) at 1uM” value is recorded as 6.08%.

`CCOP1(=S)Oc2cc3c(cc2C(C(=O)OC)(C(F)(F)F)O1)OCO3` (stereo not shown): the “hERG current change (%, negative = inhibition) at 1uM” value is 5.27%.

`O=C(OCC(=O)N1CCCC1)c1c(Cl)ccc(Cl)c1Cl`: the “hERG current change (%, negative = inhibition) at 1uM” value is listed as 9.45%.

For the compound `C=CC[C@@H](C)CC(=O)C(CCCN=[N+]=[N-])SOOc1ccccc1` (stereo partly shown), the “hERG current change (%, negative = inhibition) at 1uM” value is 11.2%.

Regarding `O=c1c2ccccc2c(C=NCCO)c(O)n1-c1ccccc1`, the “hERG current change (%, negative = inhibition) at 1uM” value worked out at 11%.

As for `CCOc1cccc2sc(N(CCCN(C)C)C(=O)c3ccc(C(=O)c4ccccc4)cc3)nc12.Cl`, the “hERG current change (%, negative = inhibition) at 1uM” value turned out to be -29.5%.

On to `O=C(O)c1cccc(N/N=C(\N=Nc2ccccc2)c2ccccc2)c1`, for which the “hERG current change (%, negative = inhibition) at 1uM” value is 16.7%.

On to `O=C(OCc1cc(=O)n2c(n1)sc1ccccc12)c1ccc(O)cc1O`, for which the “hERG current change (%, negative = inhibition) at 1uM” value came out at 7.81%.

As for `COc1ccccc1-c1nnc(NC(=O)c2ccc(S(=O)(=O)N(C)Cc3ccccc3)cc2)o1`, the “hERG current change (%, negative = inhibition) at 1uM” value was 4.43%.

For `COc1ccc(Cl)cc1C(=O)NC(=S)Nc1ccccc1N1CCOCC1`, the “hERG current change (%, negative = inhibition) at 1uM” value turned out to be 9.75%.

Take `CCOc1ccc(NC(=O)CN(C)C(=O)c2ccc(COc3ccccc3)cc2)cc1OCC`: the “hERG current change (%, negative = inhibition) at 1uM” value is 4.94%.

For the compound `CN1CCN(c2nc(Nc3ccc(F)cc3)nc(Nc3ccc(F)cc3)n2)CC1`, the “hERG current change (%, negative = inhibition) at 1uM” value came out at -0.878%.

In the case of `CN(C(=O)c1ccc(Cl)nc1)C1(c2ccccc2Cl)CCCCC1=O` (stereo not shown), the “hERG current change (%, negative = inhibition) at 1uM” value came out at 5.36%.

In the case of `Cc1ccc(/C=C/C(=O)N2CCCN(C(=O)/C=C/c3ccc(C)cc3)CC2)cc1`, the “hERG current change (%, negative = inhibition) at 1uM” value is -53.5%.

For `CCOC(=O)C1(CCOc2ccccc2)CCN(Cc2ccc(OC)cc2)CC1`, the “hERG current change (%, negative = inhibition) at 1uM” value is listed as -77.4%.

On to `O=C1c2ccccc2C(=O)C1c1ccnc2ccccc12`, for which the “hERG current change (%, negative = inhibition) at 1uM” value was 11.7%.

Consider `CC1CN(C)C(C)C/C1=N\Oc1ccc([N+](=O)[O-])cc1.Cl` (stereo not shown), for which the “hERG current change (%, negative = inhibition) at 1uM” value is -84.5%.

Turning to `C=CCN1C(=O)C(CC(=O)NCC)SC1=Nc1ccccc1CC` (stereo not shown), the “hERG current change (%, negative = inhibition) at 1uM” value is given as 11.7%.

Turning to `Cn1c(CCN2CCCCC2)nc2cc(NC(=O)COc3ccccc3)ccc21`, the “hERG current change (%, negative = inhibition) at 1uM” value is listed as -51.9%.

Consider `Cc1ccc(NC(=O)c2nn(C34CC5CC(CC(C5)C3)C4)cc2[N+](=O)[O-])cc1`, for which the “hERG current change (%, negative = inhibition) at 1uM” value was -2.47%.

`O=C(COC(=O)Cc1cccc(C(F)(F)F)c1)NC1CC1`: the “hERG current change (%, negative = inhibition) at 1uM” value amounted to 10.7%.

As to `Cc1ccc(S(=O)(=O)N(CC(O)CN2CCOCC2)c2cc(Cl)ccc2Cl)cc1.Cl` (stereo not shown), the “hERG current change (%, negative = inhibition) at 1uM” value is on record as -2.22%.

With `CN(Cc1ccccc1)C(=O)C1CCN(S(=O)(=O)c2ccc(-n3cnnn3)cc2)CC1`, the “hERG current change (%, negative = inhibition) at 1uM” value is listed as -62%.
